Pol kappa inh = inhibitors of human DNA polymerase kappa. 400,000 compounds, 0.53% hits. AID 588579. Potency, µM (highest dose often 107 µM), actives largely listed as inhibitors. Q9UBT6. purified Pol kappa, fluorescent DNA synthesis assay, 10 min
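First, compounds were pin-transferred onto 10 nM Pol kappa. After 15 min at room temperature, substrate was added to 50 nM final. Fluorescence was then measured kinetically at 0 and 10 min.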
POLH inh = blocks human DNA polymerase eta activity; 390,000 compounds, 1.2% hits; recombinant Pol eta, fluorescent DNA replication assay; Potency, µM (doses to about 114 µM), usual class: inhibitors; Q9Y253; AID 588591
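Pol eta (10 nM) was preincubated with compounds for 15 min at room temperature, after which fluorescent replication substrate (50 nM final) was added to start the reaction. Fluorescence was read kinetically at 0 and 10 min.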
PI5P4Ka inh = inhibitors of human PI5P4K alpha; P48426; PI5P4Kalpha enzyme, ADP-Glo luminescence, 60 min; active compounds read low; max response, %; 330,000 compounds, 1.2% hits; active = max response of -50% or lower; inconclusive = between -30% and -50%; inactive = -30% or higher; also: value at the top dose of about 77 µM
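ADP-Glo luminescence end-point after a 60 min room-temperature kinase reaction. PI5P4Kalpha and substrate in HEPES pH 7.4 buffer with EGTA, 0.1% CHAPS and 5% DMSO; ATP at 5 microM final.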
WRN inhibitor = inhibitors of human WRN helicase; WRN helicase unwinding, fluorescent forked duplex, kinetic; Potency, µM (highest dose often 114 µM), most hits filed as inhibitors; 360,000 compounds, 0.46% hits; also: nearly all actives have a fitted effect of over 55% in size
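WRN at 20 nM final preincubated with compound 15 min at room temperature; reaction started with 100 nM fluorophore/quencher forked duplex oligonucleotide and 2 mM ATP final. Unwinding followed kinetically by red fluorescence (ex 525, em 598 nm).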
Pol beta inh = blocks human DNA polymerase beta activity. Potency, µM (highest dose often 114 µM), most hits filed as inhibitors. 340,000 compounds, 1.3% hits. P06746. Pol beta primer extension/strand displacement, fluorescence kinetic
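Homogeneous kinetic assay of primer extension and strand displacement by 10 nM Pol beta, preincubated 15 min at room temperature with compound before 50 nM substrate (final) was added. Read at 0 and 10 min; four-parameter Hill fit.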
POLI inh = DNA polymerase iota (human) inhibition; Q9UNA4; Pol iota fluorescent replication assay, 10 min; Potency, µM (highest dose often 115 µM), hits mostly inhibitors; 390,000 compounds, 1% hits; AID 588590
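Pol iota at 10 nM preincubated 15 min with compounds at room temperature; reaction started with fluorescent substrate, 50 nM final. Fluorescence read kinetically at 0 and 10 min; buffer-only wells as negative control.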
Each line names hits and unclear results; the compound was inactive in the other large screens; ! = repeats disagree. An excerpt weighted towards active compounds, which were near 2.8% of everything screened. Unless noted, calls follow the shape of the dose curve; as a rule, active = well fitted curve in the direction sought with a large enough effect; inconclusive = small, poorly fitted or top-dose-only effect, or another doubt; inactive = no such curve, though single readings can be large; an effect the other way counts as inactive or inconclusive.

CC1=C(C(=O)OC(C)C)[C@@H](c2ccc(C)o2)NC(=O)N1	POLH inh 1.1µM, WRN inhibitor inconclusive
CNC(=S)N/N=C/c1ccc(-c2ccc(Cl)c([N+](=O)[O-])c2)o1	WRN inhibitor inconclusive, Pol beta inh 8.9µM
O=[N+]([O-])c1ccc(Cl)cc1C=NNc1ccccn1	none (no result: Pol beta inh)
O=C1c2ccccc2-c2onc3c(Oc4ccccc4)cc(O)c1c23	Pol beta inh 35.5µM (no result: Pol kappa inh, POLH inh, PI5P4Ka inh, WRN inhibitor, POLI inh)
COc1ccc(CCN2CC(C(=O)NCCc3ccccc3)CC2=O)cc1OC (centres undefined)	Pol beta inh inconclusive
O=c1c(O)c(-c2ccc(O)c(O)c2)oc2ccccc12	Pol kappa inh 0.355µM (no result: POLH inh, PI5P4Ka inh, WRN inhibitor, Pol beta inh, POLI inh)
COC(=O)c1ccc(=O)c2nc3/c(=C/O)c(O)cc(=O)c3[nH]c12	Pol kappa inh 14.1µM, POLH inh 28.2µM, PI5P4Ka inh -74.0, WRN inhibitor inconclusive, Pol beta inh inconclusive, POLI inh inconclusive
CC1=[N+](C)N(c2ccccc2)C(=O)C1N=Cc1c(Cl)cccc1Cl (centres undefined)	none
COc1cc2c(NC3CCN(C(C)C)CC3)nc(N3CCCN(C)CC3)nc2cc1OCCCN(C)C	POLI inh inconclusive (no result: POLH inh, PI5P4Ka inh, WRN inhibitor, Pol beta inh)
CCn1c(C)c(C)c2cc(C(=O)NCCCN3CCCCCC3)ccc21	POLI inh 89µM
Cc1cc(C)nc(SCc2ccc(C(=O)N/N=C/c3ccco3)cc2)n1	Pol beta inh 14.1µM
O=C1/C(=C\c2ccco2)SC(=S)N1Cc1ccccc1	POLH inh inconclusive, Pol beta inh inconclusive
Cc1ccc(NC(=O)NNC(=O)c2cc3ccccc3cc2O)c(C)c1	Pol kappa inh inconclusive, Pol beta inh inconclusive, POLI inh 71µM
O=C(COc1ccccc1F)NNC(=O)c1cccc(-n2cccc2)c1	none
CCn1c(CSc2nnc(-c3ccncc3)n2C)nc2cc(C(=O)O)ccc21	WRN inhibitor 70.8µM, POLI inh 25.1µM
Cc1cc2oc(C(=O)NCCc3ccc(S(N)(=O)=O)cc3)cc(=O)c2cc1C	none
COc1cc(N=C2C(=O)N3c4c(cccc42)C(C)=CC3(C)C)cc(OC)c1	POLH inh inconclusive
Cc1ccc2nc(C)cc(SCC(=O)N/N=C/c3ccco3)c2c1	Pol beta inh 39.8µM
COc1ccc(CNC(=O)CC2C[C@H](C(=O)N3CCCCC3)[C@@]3(C)c4[nH]c5ccccc5c4CCN3C2=O)cc1OC (some centres undefined)	none (no result: Pol beta inh)
O=C1C(=O)c2ccccc2C(O)=C1CCCCl	POLH inh inconclusive, POLI inh 14.1µM
O=C(C[C@H]1CC[C@H]2[C@@H](COC[C@H](O)CN2Cc2ccccc2)O1)NCCCN1CCOCC1	none (no result: Pol kappa inh, POLH inh, Pol beta inh, POLI inh)
CCc1cc(-c2nnn(CCC3COCCO3)c2C(C)(C)O)ccc1-c1cn(CCc2c[nH]c3ccccc23)nn1 (centres undefined)	none (no result: Pol kappa inh, Pol beta inh, POLI inh)
CCC(=O)NC1=C(Cl)C(=O)C(NC(=O)CC)=C(Cl)C1=O	POLH inh inconclusive, PI5P4Ka inh -81, WRN inhibitor inconclusive, POLI inh 1.8µM
O=c1[nH]sc2ccccc12	PI5P4Ka inh -92.7, WRN inhibitor 31.6µM, POLI inh 25.1µM
CC(C)c1nnc(NC(=O)Cc2cccs2)s1	none
CC[n+]1ccc(/C=C2\Sc3ccccc3N2CCCS(=O)(=O)[O-])c2ccccc21	Pol kappa inh inconclusive, Pol beta inh 11.2µM
CCC(C)Cn1c(/C=C/c2ccccc2)nc2ccccc21 (centres undefined)	none (no result: PI5P4Ka inh, WRN inhibitor)
COc1ccc(CCNC(=O)CSc2nc3sc(C(=O)O)c(C)c3c(=O)[nH]2)cc1OC	PI5P4Ka inh -71
